Results published in PubChem BioAssay AID1159580 (chemical genetic matrix, 2015).
Out of some 5,500 compounds screened, about 2,000 (36%) were called active. About 18% were inconclusive and are not listed. Cut-off read from the data, not from the text of the source: active = normalized growth mostly below about 0.91 (no sharp cut-off); inconclusive = no clear call, values can overlap the other calls; inactive = mostly above about 0.92. The list shows a part of the results.

Assay: chemical genetic growth profiling, strain panel (AID 1159580);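 note: tested at 20 µM; growth read once vehicle control cultures reached saturation at 30 °C; 1 = growth at the plate median or of vehicle wells; lower values mean less growth of the strain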
Details: growth OD

Measured: normalized growth

N=C(N)c1ccc(OCCCCCOc2ccc(C(=N)N)cc2)cc1
active: S. cerevisiae deletion strains, locus YKL068W, active compounds read low 0.92 | S. cerevisiae deletion strains, locus YLR418C, strain cdc73, active compounds read low 0.789 | S. cerevisiae deletion strains, locus YML032C, strain rad52, active compounds read low 0.828 | S. cerevisiae deletion strains, locus YMR058W, strain fet3, active compounds read low 0.828 | S. cerevisiae deletion strains, locus YMR205C, strain PFK2, active compounds read low 0.758 | S. cerevisiae deletion strains, locus YMR223W, strain ubp8, active compounds read low 0.868 | S. cerevisiae deletion strains, locus YMR307W, strain GAS1, active compounds read low 0.554 | S. cerevisiae deletion strains, locus YNL250W, strain rad50, active compounds read low 0.894 | S. cerevisiae deletion strains, locus YNL307C, strain MCK1, active compounds read low 0.811 | S. cerevisiae deletion strains, locus YNR052C, strain pop2, active compounds read low 0.823 | S. cerevisiae deletion strains, locus YOR144C, strain elg1, active compounds read low 0.921 | S. cerevisiae deletion strains, locus YOR184W, strain ser1, active compounds read low 0.832 | S. cerevisiae deletion strains, locus YPR141C, strain kar3, active compounds read low 0.905 | S. cerevisiae deletion strains, locus YPR163C, strain tif3, active compounds read low 0.901 | S. cerevisiae deletion strains, strain wtn01, active compounds read low 0.891
inactive: S. cerevisiae deletion strains, locus YJR043C, strain POL32, active compounds read low 0.909 | S. cerevisiae deletion strains, locus YJR075W, strain HOC1, active compounds read low 0.918 | S. cerevisiae deletion strains, locus YKL009W, strain mrt4, active compounds read low 0.942 | S. cerevisiae deletion strains, locus YKL085W, strain MDH1 (second series), active compounds read low 0.936 | S. cerevisiae deletion strains, locus YKL085W, strain MDH1, active compounds read low 0.936 | S. cerevisiae deletion strains, locus YKL160W, strain elf1, active compounds read low 0.948 | S. cerevisiae deletion strains, locus YKL190W, strain CNB1, active compounds read low 0.959 | S. cerevisiae deletion strains, locus YKR001C, strain vps1, active compounds read low 0.952 | S. cerevisiae deletion strains, locus YKR026C, strain gcn3, active compounds read low 0.967 | S. cerevisiae deletion strains, locus YKR091W, strain srl3, active compounds read low 0.961 | S. cerevisiae deletion strains, locus YLL001W, strain dnm1, active compounds read low 0.916 | S. cerevisiae deletion strains, locus YLL026W, active compounds read low 0.97 | S. cerevisiae deletion strains, locus YLL041C, strain sdh2, active compounds read low 0.974 | S. cerevisiae deletion strains, locus YLR027C, strain aat2, active compounds read low 0.951 | S. cerevisiae deletion strains, locus YLR039C, strain RIC1, active compounds read low 1.09 | S. cerevisiae deletion strains, locus YLR058C, strain SHM2, active compounds read low 0.977 | S. cerevisiae deletion strains, locus YLR102C, strain apc9, active compounds read low 0.939 | S. cerevisiae deletion strains, locus YLR221C, strain rsa3, active compounds read low 0.958 | S. cerevisiae deletion strains, locus YLR258W, strain gsy2, active compounds read low 0.963 | S. cerevisiae deletion strains, locus YLR262C, strain YPT6 (second series), active compounds read low 0.988 | S. cerevisiae deletion strains, locus YLR262C, strain YPT6, active compounds read low 1.11 | S. cerevisiae deletion strains, locus YLR268W, strain sec22, active compounds read low 0.887 | S. cerevisiae deletion strains, locus YLR320W, strain mms22, active compounds read low 0.89 | S. cerevisiae deletion strains, locus YLR330W, strain CHS5, active compounds read low 0.999 | S. cerevisiae deletion strains, locus YLR342W, strain FKS1 (second series), active compounds read low 0.89 | S. cerevisiae deletion strains, locus YLR342W, strain FKS1, active compounds read low 0.958 | S. cerevisiae deletion strains, locus YLR357W, strain rsc2, active compounds read low 0.979 | S. cerevisiae deletion strains, locus YLR370C, strain arc18, active compounds read low 0.954 | S. cerevisiae deletion strains, locus YLR371W, strain rom2, active compounds read low 0.929 | S. cerevisiae deletion strains, locus YLR384C, strain iki3, active compounds read low 0.944 | S. cerevisiae deletion strains, locus YML016C, strain PPZ1, active compounds read low 0.991 | S. cerevisiae deletion strains, locus YML120C, strain ndi1, active compounds read low 0.956 | S. cerevisiae deletion strains, locus YML124C, strain tub3, active compounds read low 0.943 | S. cerevisiae deletion strains, locus YMR078C, strain ctf18, active compounds read low 0.912 | S. cerevisiae deletion strains, locus YMR125W, strain sto1, active compounds read low 0.949 | S. cerevisiae deletion strains, locus YMR129W, active compounds read low 0.974 | S. cerevisiae deletion strains, locus YMR231W, strain pep5, active compounds read low 0.965 | S. cerevisiae deletion strains, locus YMR263W, strain SAP30, active compounds read low 0.93 | S. cerevisiae deletion strains, locus YNL067W, strain RPL9B, active compounds read low 0.93 | S. cerevisiae deletion strains, locus YNL071W, strain lat1, active compounds read low 0.957 | S. cerevisiae deletion strains, locus YNL128W, strain TEP1, active compounds read low 0.926 | S. cerevisiae deletion strains, locus YNL153C, strain GIM3, active compounds read low 0.958 | S. cerevisiae deletion strains, locus YNL209W, strain ssb2, active compounds read low 0.948 | S. cerevisiae deletion strains, locus YNL233W, strain BNI4, active compounds read low 0.927 | S. cerevisiae deletion strains, locus YNL248C, strain rpa49, active compounds read low 0.955 | S. cerevisiae deletion strains, locus YNL271C, strain bni1, active compounds read low 0.929 | S. cerevisiae deletion strains, locus YNL298W, strain CLA4, active compounds read low 0.931 | S. cerevisiae deletion strains, locus YNL322C, strain KRE1 (second series), active compounds read low 0.918 | S. cerevisiae deletion strains, locus YNL322C, strain KRE1, active compounds read low 0.972 | S. cerevisiae deletion strains, locus YNR049C, strain mso1, active compounds read low 0.941 | S. cerevisiae deletion strains, locus YOL006C, strain TOP1, active compounds read low 1.11 | S. cerevisiae deletion strains, locus YOL012C, strain htz1 0.566 | S. cerevisiae deletion strains, locus YOL147C, strain pex11, active compounds read low 0.939 | S. cerevisiae deletion strains, locus YOR001W, strain rrp6, active compounds read low 0.94 | S. cerevisiae deletion strains, locus YOR061W, strain CKA2, active compounds read low 0.964 | S. cerevisiae deletion strains, locus YOR069W, strain VPS5, active compounds read low 0.964 | S. cerevisiae deletion strains, locus YOR070C, strain gyp1, active compounds read low 0.97 | S. cerevisiae deletion strains, locus YOR080W, strain dia2, active compounds read low 0.936 | S. cerevisiae deletion strains, locus YOR083W, strain WHI5, active compounds read low 0.927 | S. cerevisiae deletion strains, locus YOR106W, strain vam3, active compounds read low 0.997 | S. cerevisiae deletion strains, locus YOR136W, strain idh2, active compounds read low 0.95 | S. cerevisiae deletion strains, locus YOR265W, strain rbl2, active compounds read low 0.962 | S. cerevisiae deletion strains, locus YOR270C, strain vph1, active compounds read low 1.17 | S. cerevisiae deletion strains, locus YOR290C, strain snf2, active compounds read low 0.946 | S. cerevisiae deletion strains, locus YOR316C, strain cot1, active compounds read low 0.943 | S. cerevisiae deletion strains, locus YPL051W, strain arl3, active compounds read low 0.98 | S. cerevisiae deletion strains, locus YPL055C, strain LGE1, active compounds read low 0.943 | S. cerevisiae deletion strains, locus YPL078C, strain atp4, active compounds read low 1.03 | S. cerevisiae deletion strains, locus YPL106C, strain sse1, active compounds read low 0.948 | S. cerevisiae deletion strains, locus YPL240C, strain hsp82, active compounds read low 0.989 | S. cerevisiae deletion strains, locus YPL241C, strain CIN2, active compounds read low 0.973 | S. cerevisiae deletion strains, locus YPR119W, strain clb2, active compounds read low 0.934 | S. cerevisiae deletion strains, locus YPR167C, strain met16, active compounds read low 0.944 | S. cerevisiae strains, strain wild type, active compounds read low 0.94
